Activity calls are given as the source filed them.
Experiments:
[1] = tested on: PRMT1 (protein arginine N-methyltransferase 1); assay: small molecules binding arginine methyltransferase PRMT1 – biochemical, small-molecule microarray, 635 nm fluorescence, primary screen (AID 1088); conditions: higher = more signal;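 further: binding of Prmt1 protein to compounds spotted on small-molecule microarray slides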
[2] = growth effects on S. cerevisiae YJM789 – YJM789 clinical isolate, OD600, 24 h, basal, primary screen (AID 1089); conditions: higher = more signal, called active from +8 up or from −8 down;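 further: growth of clinical yeast isolate S. cerevisiae YJM 789 seeded 1000 cells per well; test concentration not given here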
[3] = S. pombe growth modifiers, basal conditions – strain 972, OD600, 24 h, no modulator, primary screen (AID 1090);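 further: basal condition with compound alone and no growth modifier present; test concentration not given here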; conditions: S. pombe 972 growth, higher = more signal, called active from +8 up or from −8 down
[4] = budding yeast growth modifiers under rapamycin – strain BY4716, OD600, 96 h, primary screen (AID 1091); further: test concentration not given here; conditions: S. cerevisiae BY4716 + rapamycin, higher = more signal, called active from +8 up or from −8 down
[5] = molecular target: Torsin-1A-interacting protein 2 (Homo sapiens) (UniProt Q8NFQ8); assay: small molecules binding lysate-expressed LULL1 – cell lysate, human LULL1 lysate, 635/667 nm fluorescence, primary screen (AID 1092); conditions: small-molecule microarray, hLULL1 lysate binding, 635 nm fluorescence; higher = more signal;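 further: probe is lysate of COS7 cells overexpressing human LULL1; score merges per-feature 667 nm fluorescence with signal-to-noise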
Sequence of Torsin-1A-interacting protein 2 (Homo sapiens) (Q8NFQ8 whole entry, looked up): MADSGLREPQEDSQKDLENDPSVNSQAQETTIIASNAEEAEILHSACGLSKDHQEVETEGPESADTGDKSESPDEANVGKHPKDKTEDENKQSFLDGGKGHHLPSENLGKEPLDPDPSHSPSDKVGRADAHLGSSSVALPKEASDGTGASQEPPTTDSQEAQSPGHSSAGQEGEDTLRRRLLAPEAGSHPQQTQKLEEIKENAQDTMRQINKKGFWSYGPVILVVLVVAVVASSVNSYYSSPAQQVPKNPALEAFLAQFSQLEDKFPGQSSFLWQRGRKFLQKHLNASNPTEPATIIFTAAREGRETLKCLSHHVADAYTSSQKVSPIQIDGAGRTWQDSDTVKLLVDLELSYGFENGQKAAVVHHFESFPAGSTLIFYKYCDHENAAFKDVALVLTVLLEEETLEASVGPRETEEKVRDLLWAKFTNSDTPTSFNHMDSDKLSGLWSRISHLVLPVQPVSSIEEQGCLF

[6] = optical density change of DRC41 E. coli – strain DRC41, OD650, 24 h, E. coli filamentation project, primary screen (AID 1093);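 further: MC1000 strain lacking acrAB efflux and sulA so SOS filamentation is blocked; test concentration not given here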; conditions: E. coli DRC41 growth, higher = more signal, called active from +8 up or from −8 down
[7] = probe aLefty2 binding to arrayed compounds – biochemical, biotinylated probe, 635/667 nm fluorescence, primary screen (AID 1094); conditions: small-molecule microarray, higher = more signal;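 further: score merges spot fluorescence near 667 nm with spot signal-to-noise ratio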
[8] = tested on: Noggin (protein binding on small-molecule microarray); assay: small molecules binding Noggin protein – biochemical, 635/667 nm fluorescence, primary screen (AID 1095); conditions: 635 nm fluorescence, higher = more signal;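 further: score merges 667 nm feature fluorescence with signal to noise over triplicate slides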
[9] = molecular target: Neurogenic locus notch homolog protein 3 (Homo sapiens) (UniProt Q9UM47); assay: small molecules binding NOTCH3 protein – biochemical, 635/667 nm fluorescence, primary screen (AID 1096); conditions: small-molecule microarray, 635 nm fluorescence, higher = more signal
Sequence of Neurogenic locus notch homolog protein 3 (Homo sapiens) (Q9UM47 whole entry, looked up): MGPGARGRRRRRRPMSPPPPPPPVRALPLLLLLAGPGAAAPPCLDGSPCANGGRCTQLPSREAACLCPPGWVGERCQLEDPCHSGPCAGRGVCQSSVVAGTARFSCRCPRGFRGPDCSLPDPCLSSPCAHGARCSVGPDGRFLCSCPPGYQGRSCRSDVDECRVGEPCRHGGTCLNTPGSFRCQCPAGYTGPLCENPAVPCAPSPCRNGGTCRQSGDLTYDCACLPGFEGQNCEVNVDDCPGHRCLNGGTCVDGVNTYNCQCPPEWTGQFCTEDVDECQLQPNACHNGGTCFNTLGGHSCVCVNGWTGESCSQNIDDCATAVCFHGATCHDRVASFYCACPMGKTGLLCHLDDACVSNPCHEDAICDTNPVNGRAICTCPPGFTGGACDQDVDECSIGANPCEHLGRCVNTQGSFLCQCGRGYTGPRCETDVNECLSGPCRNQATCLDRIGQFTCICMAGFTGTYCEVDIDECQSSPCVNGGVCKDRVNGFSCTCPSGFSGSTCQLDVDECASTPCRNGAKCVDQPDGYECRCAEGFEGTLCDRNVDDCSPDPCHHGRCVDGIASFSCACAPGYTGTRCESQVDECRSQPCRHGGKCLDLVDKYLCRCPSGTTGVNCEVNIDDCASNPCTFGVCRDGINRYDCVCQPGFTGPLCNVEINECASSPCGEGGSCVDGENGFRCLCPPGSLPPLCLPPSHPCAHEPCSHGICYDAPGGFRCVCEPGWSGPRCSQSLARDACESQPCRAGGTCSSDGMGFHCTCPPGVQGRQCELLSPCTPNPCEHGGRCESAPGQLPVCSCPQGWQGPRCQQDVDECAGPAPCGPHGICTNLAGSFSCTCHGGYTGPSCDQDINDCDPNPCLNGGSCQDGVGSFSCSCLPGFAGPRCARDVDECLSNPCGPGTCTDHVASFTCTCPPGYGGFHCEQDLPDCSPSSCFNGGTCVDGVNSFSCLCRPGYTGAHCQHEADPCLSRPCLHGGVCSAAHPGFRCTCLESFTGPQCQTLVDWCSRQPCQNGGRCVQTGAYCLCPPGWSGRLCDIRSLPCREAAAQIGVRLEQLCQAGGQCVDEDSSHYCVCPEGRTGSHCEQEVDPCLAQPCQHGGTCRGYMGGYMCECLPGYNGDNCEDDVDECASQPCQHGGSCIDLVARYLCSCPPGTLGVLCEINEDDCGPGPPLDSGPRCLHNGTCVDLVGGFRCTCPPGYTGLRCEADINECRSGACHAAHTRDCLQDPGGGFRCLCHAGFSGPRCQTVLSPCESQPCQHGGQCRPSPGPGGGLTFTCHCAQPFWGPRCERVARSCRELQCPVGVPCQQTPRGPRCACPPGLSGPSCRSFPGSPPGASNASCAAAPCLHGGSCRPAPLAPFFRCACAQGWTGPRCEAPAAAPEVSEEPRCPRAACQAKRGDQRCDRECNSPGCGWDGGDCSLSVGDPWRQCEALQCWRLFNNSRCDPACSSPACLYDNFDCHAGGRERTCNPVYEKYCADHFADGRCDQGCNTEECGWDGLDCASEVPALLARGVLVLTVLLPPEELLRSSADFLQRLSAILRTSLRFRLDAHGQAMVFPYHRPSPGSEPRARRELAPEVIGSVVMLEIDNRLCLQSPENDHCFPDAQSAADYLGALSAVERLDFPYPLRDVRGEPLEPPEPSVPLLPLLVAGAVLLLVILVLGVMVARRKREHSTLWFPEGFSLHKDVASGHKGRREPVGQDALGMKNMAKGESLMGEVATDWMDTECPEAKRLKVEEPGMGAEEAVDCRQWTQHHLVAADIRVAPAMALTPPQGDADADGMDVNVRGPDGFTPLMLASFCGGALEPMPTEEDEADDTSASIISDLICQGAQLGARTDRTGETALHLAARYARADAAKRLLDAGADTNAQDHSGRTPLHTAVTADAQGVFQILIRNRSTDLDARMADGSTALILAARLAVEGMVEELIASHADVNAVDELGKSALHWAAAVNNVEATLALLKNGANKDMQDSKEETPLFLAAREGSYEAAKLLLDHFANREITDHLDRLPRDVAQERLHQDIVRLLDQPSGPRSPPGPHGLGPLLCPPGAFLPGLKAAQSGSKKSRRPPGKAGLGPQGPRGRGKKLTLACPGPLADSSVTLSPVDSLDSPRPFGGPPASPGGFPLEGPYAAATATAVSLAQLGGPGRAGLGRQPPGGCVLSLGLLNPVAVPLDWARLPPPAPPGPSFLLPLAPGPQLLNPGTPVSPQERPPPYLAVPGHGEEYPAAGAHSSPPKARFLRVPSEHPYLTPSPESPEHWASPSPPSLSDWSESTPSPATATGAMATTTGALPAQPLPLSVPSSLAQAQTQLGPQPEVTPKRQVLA

[10] = probe aEGFR binding to arrayed compounds – biochemical, biotinylated probe, 635/667 nm fluorescence, primary screen (AID 1097); conditions: small-molecule microarray, higher = more signal;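 further: probe is a biotinylated anti-EGFR antibody binding compounds printed on slides; score combines fluorescence near 667 nm and signal to noise of each spot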
[11] = tested on: Plasmodium falciparum Sir2 (PF13_0152, Sir2A); assay: Plasmodium falciparum Sir2A binding compounds – biochemical, small-molecule microarray, 635 nm fluorescence, primary screen (AID 1098); conditions: fluorescence 635 nm, higher = more signal;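 further: score merges spot fluorescence intensity with its signal-to-noise ratio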
[12] = probe aDKK1 binding to arrayed compounds – biochemical, biotinylated probe, 635/667 nm fluorescence, primary screen (AID 1099); conditions: small-molecule microarray, higher = more signal;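 further: score merges 667nm spot fluorescence with signal to noise across triplicate slides; reference of the scale not given here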
[13] = probe aCHRDL2 binding to arrayed compounds – biochemical, biotinylated probe, 635/667 nm fluorescence, primary screen (AID 1100); conditions: small-molecule microarray, higher = more signal
[14] = change in splice reporter luminescence, either direction, cell-based, HEK293, spliceosome inhibition project, primary screen (AID 1101); conditions: HEK293 splicing luciferase reporter, 24 h, higher = more signal, called active from +8 up or from −8 down;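 further: HEK293 cells carrying a splicing-competent luciferase reporter gene; test concentration not given here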
[15] = molecular target: Fibroblast growth factor 10 (Homo sapiens) (UniProt O15520); assay: compounds binding fibroblast growth factor 10 – biochemical, small-molecule microarray, 635 nm fluorescence, primary screen (AID 1102); conditions: FGF10 binding, fluorescence 635 nm, higher = more signal
Sequence of Fibroblast growth factor 10 (Homo sapiens) (O15520 whole entry, looked up): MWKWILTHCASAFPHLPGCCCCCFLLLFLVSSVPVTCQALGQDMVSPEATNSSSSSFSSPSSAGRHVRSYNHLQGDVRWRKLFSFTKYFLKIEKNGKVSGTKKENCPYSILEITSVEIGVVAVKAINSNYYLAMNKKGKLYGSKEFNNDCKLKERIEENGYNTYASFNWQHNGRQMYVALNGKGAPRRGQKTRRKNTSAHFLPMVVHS

[16] = tested on: glycogen synthase kinase-3 (GSK3A per assay name; protocol says GSK3B); assay: compounds binding glycogen synthase kinase-3 – biochemical, small-molecule microarray, 635 nm fluorescence, GSK3A, primary screen (AID 1103); conditions: fluorescence 635 nm, higher = more signal; further: the record names both GSK3A and GSK3B
[17] = molecular target: Epidermal growth factor receptor (Homo sapiens) (UniProt P00533); assay: compounds binding epidermal growth factor receptor – biochemical, small-molecule microarray, 635 nm fluorescence, primary screen (AID 1104); conditions: EGFR binding, higher = more signal;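 further: score merges 667 nm emission intensity with spot signal to noise over triplicate slides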
Sequence of Epidermal growth factor receptor (Homo sapiens) (P00533 whole entry, looked up): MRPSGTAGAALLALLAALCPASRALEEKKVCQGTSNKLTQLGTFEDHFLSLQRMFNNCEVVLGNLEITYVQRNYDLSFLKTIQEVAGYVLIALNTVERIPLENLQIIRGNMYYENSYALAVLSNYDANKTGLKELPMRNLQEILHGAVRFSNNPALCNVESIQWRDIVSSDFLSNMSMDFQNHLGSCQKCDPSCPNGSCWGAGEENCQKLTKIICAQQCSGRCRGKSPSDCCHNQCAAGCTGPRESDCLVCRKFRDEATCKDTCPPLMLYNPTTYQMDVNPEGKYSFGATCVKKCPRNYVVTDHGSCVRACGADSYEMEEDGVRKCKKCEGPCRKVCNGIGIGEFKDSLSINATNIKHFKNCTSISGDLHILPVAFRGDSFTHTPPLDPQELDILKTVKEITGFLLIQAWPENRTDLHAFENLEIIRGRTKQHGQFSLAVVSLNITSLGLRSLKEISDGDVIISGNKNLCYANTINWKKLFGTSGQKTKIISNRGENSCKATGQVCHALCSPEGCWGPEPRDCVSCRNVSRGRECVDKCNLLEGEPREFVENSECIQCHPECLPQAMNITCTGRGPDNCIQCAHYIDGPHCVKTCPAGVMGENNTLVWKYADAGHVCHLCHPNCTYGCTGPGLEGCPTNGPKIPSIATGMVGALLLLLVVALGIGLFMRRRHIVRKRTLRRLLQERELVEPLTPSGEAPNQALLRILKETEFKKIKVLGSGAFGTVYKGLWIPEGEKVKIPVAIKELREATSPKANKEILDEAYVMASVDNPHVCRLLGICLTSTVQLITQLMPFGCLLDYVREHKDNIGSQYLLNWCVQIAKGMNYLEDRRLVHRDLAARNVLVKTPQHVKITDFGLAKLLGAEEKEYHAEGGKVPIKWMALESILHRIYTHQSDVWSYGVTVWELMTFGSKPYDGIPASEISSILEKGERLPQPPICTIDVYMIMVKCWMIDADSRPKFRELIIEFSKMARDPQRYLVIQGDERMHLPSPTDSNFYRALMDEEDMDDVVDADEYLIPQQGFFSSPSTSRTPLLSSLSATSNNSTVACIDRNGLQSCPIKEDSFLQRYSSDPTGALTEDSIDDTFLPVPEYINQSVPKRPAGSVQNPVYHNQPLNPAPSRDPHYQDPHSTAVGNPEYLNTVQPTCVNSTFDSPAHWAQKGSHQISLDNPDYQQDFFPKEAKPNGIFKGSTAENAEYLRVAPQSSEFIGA

[18] = molecular target: Follistatin-related protein 3 (Homo sapiens) (UniProt O95633); assay: compounds binding follistatin-related protein 3 – biochemical, small-molecule microarray, 635 nm fluorescence, primary screen (AID 1105); conditions: FSTL3 binding, higher = more signal;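 further: score merges emission near 667 nm and signal to noise per printed spot across three slides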
Sequence of Follistatin-related protein 3 (Homo sapiens) (O95633 whole entry, looked up): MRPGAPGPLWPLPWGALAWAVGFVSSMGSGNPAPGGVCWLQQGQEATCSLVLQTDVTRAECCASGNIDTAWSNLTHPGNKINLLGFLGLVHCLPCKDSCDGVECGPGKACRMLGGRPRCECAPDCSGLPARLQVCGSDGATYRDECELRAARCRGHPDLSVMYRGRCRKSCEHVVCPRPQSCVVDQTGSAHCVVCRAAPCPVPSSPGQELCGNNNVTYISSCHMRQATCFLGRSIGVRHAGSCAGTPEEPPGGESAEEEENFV

[19] = molecular target: Dickkopf-related protein 1 (Homo sapiens) (UniProt O94907); assay: small molecules binding DKK1 protein – biochemical, small-molecule microarray, 635 nm fluorescence scan, primary screen (AID 1106); conditions: higher = more signal;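 further: score merges emission near 667 nm with signal to noise over three replicate slides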
Sequence of Dickkopf-related protein 1 (Homo sapiens) (O94907 whole entry, looked up): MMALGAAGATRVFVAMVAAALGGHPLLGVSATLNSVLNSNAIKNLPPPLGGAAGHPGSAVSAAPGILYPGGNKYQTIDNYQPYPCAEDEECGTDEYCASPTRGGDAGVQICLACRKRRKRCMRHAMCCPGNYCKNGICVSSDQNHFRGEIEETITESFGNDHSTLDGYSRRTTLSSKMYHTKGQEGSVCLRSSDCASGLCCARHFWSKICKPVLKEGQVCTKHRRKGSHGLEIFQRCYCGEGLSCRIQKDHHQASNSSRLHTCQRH

[20] = tested on: Inhibin beta A chain (activin A); assay: small molecules binding activin A – biochemical, small-molecule microarray, 635 nm fluorescence scan, primary screen (AID 1107); conditions: INHBA, higher = more signal;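 further: mouse activin A protein probed at 4.33 µg/mL on printed slides; score merges bound-protein fluorescence near 667 nm with spot signal-to-noise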

| Structure (SMILES) | composite z-score [1] | z-score [2] | z-score [3] | z-score [4] | composite z-score [5] | z-score [6] | composite z-score [7] | composite z-score [8] | composite z-score [9] | composite z-score [10] | composite z-score [11] | composite z-score [12] | composite z-score [13] | z-score [14] | composite z-score [15] | composite z-score [16] | composite z-score [17] | composite z-score [18] | composite z-score [19] | composite z-score [20] |
| --- | --- | --- | --- | --- | --- | --- | --- | --- | --- | --- | --- | --- | --- | --- | --- | --- | --- | --- | --- | --- |
| CCCC=C(CCC)[C@@H](NC(=O)c1ccc(C(=O)OC)cc1)c1ccc(C(=O)OC)cc1 | 0.0599 | 0.57 (inactive) | 0.311 (inactive) | 0.182 (inactive) | 2.85 | -1.29 (inactive) | 0.177 | 0.294 | 0.251 | 0.0173 | -0.427 | 0.816 | 0.48 | -1.32 (inactive) | -0.363 | -0.197 | -0.195 | -0.0762 | -0.158 | 0.804 |
| CN1C(=O)C2CC=C(C3=CCO[C@@H]3[C@H]3CCCN3S(=O)(=O)c3ccccc3[N+](=O)[O-])CC2C1=O (stereo not given in full) | 0.0659 | -0.0649 (inactive) | -0.706 (inactive) | -0.0153 (inactive) | 0.283 | -0.66 (inactive) | -0.203 | -0.194 | 0.01 | -0.171 | 1.11 | -0.22 | -0.193 | 0.129 (inactive) | 0.447 | -0.12 | -0.141 | -0.59 | -0.261 | 0.666 |
| CC1CC/C=C\[C@H]2OC34C=CCN(C(C)C)C(=O)[C@H]3N(C(C)CO)C(=O)[C@@H]4C2C(=O)O1 (stereo not given in full) | 0.216 | 0.0052 (inactive) | 0.285 (inactive) | -0.448 (inactive) | 0.476 | 1.62 (inactive) | -0.172 | 0.202 | 0.41 | -0.158 | 0.048 | -0.27 | -0.335 | -0.789 (inactive) | -0.171 | -0.297 | -0.467 | 0.0275 | 0.165 | 0.727 |
| CC1(C)OB(/C=C\CC(OC(=O)c2ccncc2)c2ccccc2)OC1(C)C (stereo not given) | -0.477 | -1.7 (inactive) | -1.3 (inactive) | 1.99 (inactive) | 0.962 | 1.04 (inactive) | 1.22 | -1.92 | -1.73 | -0.244 | 0.398 | 1.17 | 1.47 | 0.639 (inactive) | -0.951 | -0.131 | -1.31 | -0.0031 | -1.26 | 1.75 |
| NCCCCCCNC(=O)[C@@H]1C[C@@H]2C(=O)NCC(=O)N2[C@@H]1c1cccc(OCCO)c1 | 1.37 | -0.205 (inactive) | -0.542 (inactive) | -0.138 (inactive) | 2.11 | 1.04 (inactive) | 0.0997 | 1.12 | 0.783 | 0.0988 | 1.6 | 0.45 | 0.0888 | -0.734 (inactive) | 1.37 | 1.3 | 0.702 | 0.98 | 1.32 | 1.12 |

— PubChem BioAssay
